In ChEMBL document CHEMBL4513135, “CO-ADD screening of IQOG CSIS (Spain) compounds”:
Results with a measured potency or affinity are listed apart.

Assays:
[1] = test system: Klebsiella pneumoniae; conditions: Concentration 32 ug.mL-1; ASSAY_TEST Inhibition of Bacterial Growth; detection method Absorption (OD600); MEDIA CAMHB; plate type 384well; NBS; CORNING #3640; time 18 hr
[2] = test system: Candida albicans; conditions: 32 ug/mL
[3] = test system: Cryptococcus neoformans; conditions: Concentration 32 ug.mL-1; ASSAY_TEST Inhibition of Fungal Growth; detection method Resazurin; Absorption (OD600-OD570); plate type 384well; NBS; CORNING #3640

| SMILES | Inhibition [1] | Inhibition [2] | Inhibition [3] |
| --- | --- | --- | --- |
| Cc1nc2c3cnn(-c4ccccc4)c3nc(C)n2n1 | 15.01% | -1.82% | -6.35% |
| N#Cc1cc(C#N)c(NCCO)nc1N | 12.5% | 1.22% | -17.78% |
| Cc1nc(NO)c2c(C)nn(-c3ccccc3)c2n1 | 17.6% | 0.21% | -3.47% |
| Cc1nc2c3cnn(-c4ccccc4)c3ncn2n1 | 15.65% | 0.21% | -3.17% |
| O=C(Cc1c[nH]c2ccccc12)NNCCc1ccccc1 | 0.81% | 1.99% | -0.59% |
| COc1ccc2c(c1)cc(CN(C)C)n2C | 9.15% | -0.31% | -1.62% |
| CCOc1nc(N)c(C#N)c(-c2ccccc2)c1C#N | 4.68% | 1.61% | -46.51% |
| N#Cc1cc2c(N)c3c(nc2nc1Cl)CCCC3 | 24.47% | 2.63% | -42.44% |
| CC(=O)NC=C1C(=O)OC(C)(C)OC1=O | 18.67% | 0.54% | -4.92% |
| O=C1NC(=O)C(=Cc2ccccc2)N1 | 12.73% | -0.05% | -1.42% |
| N#CC1=C(N)Oc2c(ccc3ccccc23)C1c1ccc(Cl)c(Cl)c1 (stereo not drawn) | -23.32% | 1.53% | -2.77% |
| COc1ccc2c(c1)cc(CO)n2C | 4.36% | 3.54% | -5.23% |
| N#Cc1cc2c(N)c3c(nc2nc1N1CCCCC1)CCCC3 | 18.01% | 1.35% | -98.63% |
| Nc1c2c(nc3c1C(c1ccc(O)cc1)c1c(ccc4ccccc14)O3)CCCC2 (stereo not drawn) | 8.92% | 2.15% | -0.6% |
| CSC1=NC(=Cc2cn(C)c3ccccc23)C(=O)N1C | -7.62% | 1.89% | -7.7% |
| Cc1ccc(CNNC(=O)c2cc3ccccc3n2C)cc1 | -14.45% | 1.69% | -0.2% |
| Cl.N#Cc1c(Cl)nc(N)nc1NCCO | 6.6% | 1.9% | 8.33% |
| Cc1ccc(C2c3c(Cl)nnnc3Oc3ccc4ccccc4c32)cc1 (stereo not drawn) | 9.62% | 2.22% | -3.15% |
| C#CCN(C)c1nc(Cl)c(C#N)c(-c2ccccc2)c1C#N | 7.31% | 11.2% | -24.12% |
| Cc1ccc(C(O)SNNc2ncnc3c2cnn3-c2ccccc2)cc1 (stereo not drawn) | 7.03% | 2.59% | -4.5% |
| N#CC1(Br)C(=NBr)Oc2c(ccc3ccccc23)C1c1ccccc1[N+](=O)[O-] (stereo not drawn) | 24.4% | 25% | -80.63% |
| Cn1cc(C(=O)NN)c2ccccc21 | 3.16% | 4.47% | 7.89% |
| COC(=O)C(=Cc1ccc(OC)cc1)NC(=O)c1ccccc1 | 13.3% | 6.47% | -1.73% |
| CS(=O)(=O)O[C@H]1CC[C@H](OS(C)(=O)=O)CC1 | 13.68% | 3.52% | -30.83% |
| N#CC1=C(N)Oc2c(ccc3ccccc23)C1c1ccc(O)cc1 (stereo not drawn) | 6.16% | 0.86% | -59.36% |
| COC1=C(C#N)CC(C)C(=O)N1 (stereo not drawn) | 6.94% | 1.01% | -33.52% |

| SMILES | Inhibition [1] | Inhibition [2] | Inhibition [3] |
| --- | --- | --- | --- |
| Cn1ccnc1C1c2ccc3ccccc3c2Oc2nc3c(c(N)c21)CCCCC3 (stereo not drawn) | 8.79% | 1.99% | -67.84% |
| CCOC(=O)c1cc2cc(OC(=O)Oc3ccc([N+](=O)[O-])cc3)ccc2[nH]1 | 0.96% | 0.86% | -63.93% |
| C#CCNc1nc(NC2CCN(Cc3ccccc3)CC2)c(C#N)c(-c2ccccc2)c1C#N | -8.37% | 5.21% | -52.49% |
| COC1=C(C#N)C(c2ccccc2)C(C=O)=C(Cl)N1 (stereo not drawn) | 16.25% | 4.19% | -31.69% |
| C=CCNc1[nH]c2ccc(O)cc2c1C#N | 7.13% | 2.34% | -48.34% |
| Cn1ccnc1C1c2ccc3cccnc3c2Oc2nc3c(c(N)c21)CCCCC3 (stereo not drawn) | 9.25% | 2.52% | -79.42% |
| N#CC1(Br)C(=NBr)Oc2ccc3ccccc3c2C1c1ccc([N+](=O)[O-])cc1 (stereo not drawn) | -0.48% | 2.19% | -71.87% |
| O=C(O)n1ccc2ccccc21 | 4.22% | 4.1% | -3.58% |
| Cl.NC1(C(=O)O)CC1c1cccc(Cl)c1 (stereo not drawn) | 18.53% | 2.81% | -0.59% |
| O=C(N/N=C/c1ccc(Cl)cc1)c1cc2ccccc2[nH]1 | -19.43% | 3.28% | -0.9% |
| CCOC(=O)c1cc2ccccc2[nH]1 | 16.5% | 2.42% | -5.94% |
| CC(=O)NCCc1ccccc1 | 14.22% | 1.13% | -3.47% |
| N#CC1=C(N)Oc2ccc3ccccc3c2C1c1ccc(O)cc1 (stereo not drawn) | 11.07% | 2.93% | -36.73% |
| CC(C)(C)OC(=O)N[C@H]1CC[C@H](O)CC1 | 7.91% | 0.02% | -36.58% |
| COc1ccccc1C1c2ccc3ccccc3c2Oc2nc3c(c(N)c21)CCCC3 (stereo not drawn) | 8.8% | 0.31% | -4.38% |
| C=C1CN(C)c2c(C#N)cc(C#N)c(=S)n21 | 3.88% | 4.91% | -13.76% |
| Cn1ccnc1C1c2c(nc3c(c2N)CCC3)Oc2ccc3ccccc3c21 (stereo not drawn) | 7.74% | 1.46% | -36.13% |
| CC1CC(=O)Nc2c1c(Cl)nc1nc3c(c(N)c21)CCCC3 (stereo not drawn) | 13.46% | 3.48% | -92.92% |
| Cl.N#Cc1c(N)nc(NCCO)c(C#N)c1-c1ccccc1 | 7.62% | 1.4% | -7.17% |
| C#CCN(C)Cc1cc2cc(OCOc3ccc4c(c3)cc(CN(C)CC#C)n4C)ccc2n1C | 2.59% | -0.1% | -41.21% |
| Nc1c2c(nc3nc4ccccc4nc13)CCCC2 | -2.37% | 2.21% | -107.03% |
| C=CCNCc1cc2cc(OCCCC3CCN(Cc4ccccc4)CC3)ccc2[nH]1.O.O=C(O)C(=O)O.O=C(O)C(=O)O | -6.45% | 0.53% | -57.95% |
| N#Cc1cccnc1N | 16.36% | 1.57% | -34.57% |
| Nc1c2c(nc3c1C(c1ccc([N+](=O)[O-])cc1)c1c(ccc4ccccc14)O3)CCCC2 (stereo not drawn) | 9.13% | 1.59% | -0.47% |
| CC(=O)Nc1n[nH]c2nc(N)c(C#N)c(-c3ccccc3)c12 | 17.23% | 3.09% | -57.93% |
| CCOC(=O)c1c(C)nc(N)c(C#N)c1-c1cccs1 | -1.63% | 2.63% | -31.89% |

| SMILES | Inhibition [1] | Inhibition [2] | Inhibition [3] |
| --- | --- | --- | --- |
| CCC(CC)NNC(=O)c1cc2ccccc2n1C | 9.15% | 5.89% | -1.5% |
| C=C1CNc2c(C#N)c(-c3ccccc3)c(C#N)c(=N)n21 | 0.65% | 3.22% | -41.17% |
| N#Cc1cc(C#N)c(N2CCC(O)CC2)nc1N | -4.97% | 1.52% | -52.44% |
| CC(=O)Oc1cccc(C=C2N=C(c3ccccc3)OC2=O)c1 | 1.18% | 2.1% | -5.65% |
| N#CC1(Br)C(=NBr)Oc2c(ccc3ccccc23)C1c1cccc([N+](=O)[O-])c1 (stereo not drawn) | 24.92% | 10.2% | -69.53% |
| Cl.Nc1c2c(nc3c1C(c1c(Cl)cccc1Cl)c1ccc4ccccc4c1O3)CCCC2 (stereo not drawn) | 3.98% | -1.11% | -3.69% |
| Cc1cnc2ccc(Br)cn12 | -1.82% | 1.23% | -0.9% |
| Cn1ccnc1C1C(C#N)=C(N)Oc2c1ccc1cccnc21 (stereo not drawn) | 9.74% | 0.91% | -53.28% |
| COc1ccc(C2c3c(nc4c(c3N)CCCC4)Oc3ccc4ccccc4c32)cc1 (stereo not drawn) | 8.01% | 0.67% | 1.85% |
| CC(=O)CC(=O)N1[C@@H]2C[C@H]3CCC2(CS1(=O)=O)C3(C)C | 13.63% | 5.03% | -2.49% |
| N#CC1=C(N)Oc2c(ccc3ccccc23)C1c1ccccc1 (stereo not drawn) | 10.23% | 1.97% | -37.74% |
| N#Cc1cccnc1Cl | 9.13% | -0.53% | -53.41% |
| N#CC1=C(Cl)Oc2ccc3ccccc3c2C1c1ccccc1 (stereo not drawn) | 13.06% | 2.47% | -4.84% |
| COc1ccc(-c2cc(-c3cc4ccc(OC)cc4nc3Cl)cc(=O)[nH]2)cc1 | 4.32% | -0.61% | -66.65% |
| CC(=O)C(=Cc1ccccc1)C(=O)O[C@H]1C[C@H](C)CC[C@H]1C(C)C | 13.75% | 10.8% | -6.7% |
| Nc1nc(N)c(C=O)c(-c2ccccc2)c1C=O | -1.67% | 9.69% | -7.8% |
| NC1(C(=O)O)CC1c1ccc2c(c1)OCO2 (stereo not drawn) | 1.95% | -1.13% | -2.53% |
| Cl.OCCCC1CCNCC1 | 3.57% | 1.52% | -1.05% |
| O=C1OC(c2ccccc2)=NC1=Cc1ccc([N+](=O)[O-])cc1 | 9.13% | -1.46% | -3.36% |
| O=C(NNC(Cc1ccccc1)Cc1ccccc1)c1cc2ccccc2[nH]1 | 6.36% | -2.25% | -1.71% |
| COc1ccc2c(c1)cc(C(=O)Nc1ccccc1)n2C | 8.32% | 2.05% | -38.47% |
| Cc1[nH]nc2c1C(c1cccc([N+](=O)[O-])c1)C(C#N)=C(N)O2 (stereo not drawn) | 18.43% | -0.54% | -0.61% |
| C#CCN(C)c1nc(NCC2CCN(Cc3ccccc3)CC2)c(C#N)c(-c2ccccc2)c1C#N | 6.45% | 0.51% | -3.47% |
| C#CCNc1nc(NC2CCN(Cc3ccccc3)CC2)c(C#N)cc1C#N.Cl | -9.27% | 1.54% | -92.81% |
